An excerpt weighted towards active compounds, which were near 6.8% of everything screened.
Pf Dd2 inh: blocks growth of Plasmodium falciparum Dd2 parasites | P. falciparum Dd2 growth, SYBR Green, 72 h; stronger effect = lower value | activity change, % at 10 µM | actives 2.3% (n = 94,000) | AID 1159554; in the data active = activity change below about -80%; inconclusive = no clear call, values can overlap the other calls
T cruzi growth-1: blocks T. cruzi growth in NIH3T3 culture; T. cruzi beta-gal in NIH3T3, GalScreen luminescence, 90 h; actives 5.9% (n = 77,000); inhibition, % at 8.34 µM;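 active = mean inhibition above about 93%, with at least 55% of replicates each passing it, limit read from the data, passing the limit was not always enough; inconclusive = only one of those two conditions holds; inactive = neither condition holds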
C diff growth: C. difficile growth inhibition; Clostridium difficile clinical isolate growth, OD600, 24 h; stronger effect = lower value; growth activity, negative = inhibition, % at 16 µg/mL (by protocol); actives 0.25% (n = 86,000); AID 1259249;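 active = mean growth activity at or below -80% and every replicate also at or below -80%; inconclusive = mean at or below -80% but some replicate above -80%; inactive = mean growth activity above -80%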
T cruzi growth-2: inhibitors of T. cruzi proliferation; shares compounds with T cruzi growth-1; T. cruzi beta-gal in NIH3T3, GalScreen luminescence, 90 h; inhibition, % at 8.35 µM; actives 72% (n = 5,600); AID 651739;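 active = mean replicate inhibition above about 95% and at least 55% of replicates individually reaching it, limit read from the data; inconclusive = only one of the two criteria is met; inactive = neither criterion is met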
T cruzi growth-3: inhibitors of T. cruzi proliferation | shares compounds with T cruzi growth-1 | T. cruzi beta-gal in NIH3T3, GalScreen luminescence, 90 h | inhibition, % at 2.09 µM | actives 21% (n = 5,600) | AID 651740;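 active = mean inhibition above about 95%, with at least 55% of replicates also reaching it, limit read from the data; inconclusive = meets just one of the two conditions; inactive = meets neither condition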
3T3 cytotox: kills mouse NIH/3T3 fibroblasts; shares compounds with T cruzi growth-1; NIH/3T3 viability, CellTiter-Glo ATP luminescence, 90 h; cytotoxicity (signal decrease), % at 8.35 µM; actives 14% (n = 5,600);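 active = mean signal decrease across replicates above about 35% based on untreated-well scatter, with enough replicates individually passing, limit read from the data; inconclusive = no rule stated though some were filed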
NIH3T3 tox 2: cytotoxicity in mouse NIH/3T3 fibroblasts; shares compounds with T cruzi growth-1; NIH/3T3 viability, CellTiter-Glo ATP luminescence, 90 h; inhibition, % at 24.9 µM; actives 56% (n = 5,600);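 active = mean loss of cell viability signal at or above a set limit, and enough replicates individually reaching it; inconclusive = meets only the mean limit or only the replicate share; inactive = meets neither condition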
Numbers stand for hits; - = inactive; ? = inconclusive; . = not tested or not shown.

SMILES | Pf Dd2 inh | T cruzi growth-1 | C diff growth | T cruzi growth-2 | T cruzi growth-3 | 3T3 cytotox | NIH3T3 tox 2
Cc1noc(C)c1NC(=O)Nc1ccc2c(c1)CC(=O)N([C@@H](C)CO)C[C@@H](C)[C@H](CN(C)Cc1ccc(-c3ccccc3)cc1)O2 | - | - | - | . | . | . | .
C[C@@H]1CN([C@@H](C)CO)C(=O)c2cc(NC(=O)CCC(F)(F)F)ccc2O[C@@H](C)CCCCO[C@H]1CN(C)C(=O)Nc1ccc(C(F)(F)F)cc1 | - | - | - | . | . | . | .
C[C@@H]1CCCCO[C@@H](CN(C)Cc2ccncc2)[C@@H](C)CN([C@@H](C)CO)C(=O)c2cc(NS(=O)(=O)c3cccs3)ccc2O1 | - | - | - | . | . | . | .
COc1cccc(NC(=O)N[C@H]2C=C[C@H](CC(=O)Nc3ccccc3)O[C@H]2CO)c1 | - | . | - | . | . | . | .
CCS(=O)(=O)Nc1ccc2c(c1)C(=O)N(C)C[C@@H](OC)[C@@H](C)CN(Cc1ccccn1)[C@H](C)CO2 | - | - | . | . | . | . | .
CC(=O)N1CC2(C1)[C@H](c1ccccc1)[C@@H](CO)N2S(=O)(=O)c1ccccc1 | - | . | - | . | . | . | .
CN(C)C(=O)c1ccc(-c2ccc3c(c2)[C@@H]2[C@@H](CCN2C(=O)Cc2ccccn2)[C@H](CO)N3C)cc1 | - | 104 | - | 104 | - | - | -
C[C@@H]1CN([C@@H](C)CO)S(=O)(=O)c2ccc(-c3ccccc3)cc2O[C@@H]1CN(C)S(=O)(=O)c1ccccc1F | - | 119 | - | 102 | 103 | - | 46
N#C[C@@H]1N[C@@H](CO)[C@@H]1c1ccc(C#Cc2ccc(F)cc2)cc1 | - | 103 | - | 105 | - | - | -
COc1cccc(C#Cc2cnc3c(c2)C(=O)N([C@H](C)CO)C[C@H](C)[C@@H](CN(C)C(=O)C2CC2)O3)c1 | - | - | . | . | . | . | .
O=C(C[C@@H]1C[C@H]2c3cc(NS(=O)(=O)c4ccccc4)ccc3O[C@H]2[C@@H](CO)O1)NCC1CC1 | - | - | - | . | . | . | .
C[C@H]1CN([C@@H](C)CO)C(=O)Cc2cc(NS(=O)(=O)c3ccc(Cl)cc3)ccc2O[C@@H]1CN(C)C | - | . | - | . | . | . | .
CCNC(=O)C[C@H]1CC[C@H](NC(=O)C2CC2)[C@@H](CO)O1 | - | - | . | . | . | . | .
COc1ccc(-c2ccc([C@@H]3[C@@H](CO)N4CCCCN(C(=O)c5ccc6c(c5)OCO6)C[C@H]34)cc2)cc1 | - | 98 | - | - | - | - | 98
CCCC#Cc1ccc2c(c1)O[C@H](CN(C)Cc1ccccn1)[C@H](C)CN([C@@H](C)CO)S2(=O)=O | . | - | - | . | . | . | .
CO[C@H]1CN(C)C(=O)c2ccc(NC(=O)NC(C)C)cc2OC[C@H](C)N(Cc2ccccc2)C[C@@H]1C | - | - | . | . | . | . | .
CO[C@H]1CN(C)C(=O)c2ccc(NC(=O)C3CC3)cc2OC[C@H](C)N(C(=O)C2CCOCC2)C[C@H]1C | . | - | . | . | . | . | .
COc1ccc(CN(C)C[C@@H]2Oc3ccc(NS(=O)(=O)c4c(C)noc4C)cc3CC(=O)N([C@@H](C)CO)C[C@@H]2C)cc1 | - | - | - | . | . | . | .
C[C@H]1CCCCO[C@@H](CN(C)C(=O)Nc2ccccc2)[C@@H](C)CN([C@@H](C)CO)C(=O)c2cc(NC(=O)Nc3ccc(C(F)(F)F)cc3)ccc2O1 | - | . | - | . | . | . | .
C[C@@H]1CN([C@H](C)CO)S(=O)(=O)c2ccc(-c3ccc(F)cc3)cc2O[C@@H]1CN(C)C(=O)Nc1ccccc1F | - | 110 | - | 110 | - | - | 37
Cc1ccc(S(=O)(=O)Nc2cccc3c2O[C@@H](CN(C)Cc2ccc(C(=O)Nc4ccccc4N)cc2)[C@@H](C)CN([C@@H](C)CO)C3=O)cc1 | - | . | - | . | . | . | .
COc1ccc(NC(=O)Nc2ccc3c(c2)C(=O)N([C@H](C)CO)C[C@H](C)[C@H](CN(C)CC2CCCCC2)OCCCC[C@@H](C)O3)cc1 | - | - | - | . | . | . | .
COc1ccc(S(=O)(=O)Nc2ccc3c(c2)C(=O)N([C@@H](C)CO)C[C@H](C)[C@@H](CN(C)CC2CCCCC2)OCCCC[C@H](C)O3)cc1 | - | - | - | . | . | . | .
CO[C@@H]1CN(C)C(=O)c2cc(NC(=O)c3ccc4c(c3)OCO4)ccc2OC[C@@H](C)N(CC2CC2)C[C@@H]1C | - | - | . | . | . | . | .
CCC(=O)N1CC[C@@H]2[C@H]1c1cc(-c3ccc(F)cc3)ccc1N(C)[C@@H]2CO | - | 101 | - | 107 | - | - | 24
SMILES | Pf Dd2 inh | T cruzi growth-1 | C diff growth | T cruzi growth-2 | T cruzi growth-3 | 3T3 cytotox | NIH3T3 tox 2
CC(C)NC(=O)N(C)C[C@H]1Oc2c(NC(=O)C3CC3)cccc2C(=O)N([C@@H](C)CO)C[C@H]1C | - | - | - | . | . | . | .
COc1ccc(CN(C)C[C@H]2OCCCC[C@H](C)Oc3ccc(N(C)C)cc3C(=O)N([C@@H](C)CO)C[C@@H]2C)cc1 | - | - | - | . | . | . | .
COc1ccc2c3c(n(C)c2c1)[C@@H](CO)NCC31CN(Cc2ccccc2Cl)C1 | - | . | - | . | . | . | .
COc1ccc(S(=O)(=O)N(C)C[C@H]2Oc3c(NC(=O)Nc4cccc5ccccc45)cccc3C(=O)N([C@@H](C)CO)C[C@@H]2C)cc1 | - | 100.3 | - | 111.8 | - | - | -
Cc1ccc(S(=O)(=O)N(C)C[C@H]2OCCCC[C@H](C)Oc3ccc(NC(=O)Nc4ccc5c(c4)OCO5)cc3C(=O)N([C@H](C)CO)C[C@H]2C)cc1 | - | . | . | . | . | . | .
C[C@@H]1CN([C@H](C)CO)S(=O)(=O)c2ccc(C#CCN(C)C)cc2O[C@H]1CN(C)C(=O)C1CC1 | - | 89.5 | - | ? | - | - | -
CCCNC(=O)N(C)C[C@H]1Oc2cc(C#Cc3cccc(F)c3)ccc2S(=O)(=O)N([C@H](C)CO)C[C@H]1C | - | 125 | - | 106 | - | - | 66
COCC(=O)N1CCC2(CC1)CN[C@H](CO)c1c2c2ccc(OC)cc2n1C | - | . | - | . | . | . | .
C[C@H](CO)N1C[C@H](C)[C@@H](CN(C)Cc2ccncc2)Oc2c(NC(=O)CCCCCC(=O)Nc3ccccc3N)cccc2C1=O | - | - | . | . | . | . | .
O=C(C[C@@H]1CC[C@H]2[C@@H](COC[C@@H](O)CN2Cc2ccc3c(c2)OCO3)O1)Nc1ccc(-c2ccccc2)cc1 | - | 103.3 | - | 95.5 | 102.7 | - | 94.4
COc1ccc(NC(=O)Nc2ccc3c(c2)C(=O)N([C@@H](C)CO)C[C@@H](C)[C@H](CN(C)C(=O)Nc2ccc4c(c2)OCO4)OCCCC[C@@H](C)O3)cc1 | - | - | - | . | . | . | .
C[C@H](CO)N1C[C@H](C)[C@H](CN(C)C(=O)C2CCCCC2)Oc2cc(C3=CCCCC3)ccc2S1(=O)=O | - | 115.6 | - | 102.0 | - | - | 106.6
C[C@@H]1CN([C@@H](C)CO)C(=O)c2cccc(NC(=O)C3CCOCC3)c2O[C@@H]1CN(C)C(=O)Nc1ccc(C(F)(F)F)cc1 | - | - | - | . | . | . | .
C[C@@H]1CN([C@@H](C)CO)C(=O)c2cc(NS(=O)(=O)c3ccc(Cl)cc3)ccc2O[C@@H](C)CCCCO[C@@H]1CN(C)C(=O)Nc1cccc2ccccc12 | - | 99 | - | 105 | ? | - | -
COc1ccc(NC(=O)N(C)C[C@@H]2Oc3ccc(NC(=O)CCN4CCOCC4)cc3CC(=O)N([C@@H](C)CO)C[C@@H]2C)cc1 | - | . | - | . | . | . | .

Screening results as filed in PubChem BioAssay.
